KCNQ2 inh = inhibitors of rat KCNQ2 potassium channel; AID 2156; O88943; B-score at 10 µM; CHO-K1 KCNQ2, FluxOR thallium flux, 20 min; hits give low values; 310,000 tested, 1.1% active;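 active = fluorescence ratio B-score at most minus 3 library SDs, with starting brightness B-score within 2 library SDs, cut at about -5.5 in these data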
KCNQ2 enhance = KCNQ2 (rat) channel potentiation | AID 2239 | 310,000 tested, 0.54% active | O88943 | B-score at 10 µM | CHO-K1 KCNQ2, FluxOR thallium flux fluorescence; hits give high values;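 active = fluorescence ratio B-score at least 3 SD of library B-scores, with initial fluorescence B-score within 3 of them, cut at about 5.3 in these data; same plate scores as AID 2156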;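 also: B-score of peak minus minimum over baseline fluorescence ratio after K+ and Tl+ stimulus; positive B-score means potentiation of KCNQ2 with more thallium influx and brighter signal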
Kir21 confirm = confirmation of mouse Kir2.1 potassium channel inhibitors. shares compounds with KCNQ2 enhance. Kir2.1-expressing cells, FluxOR thallium flux fluorescence; hits give low values. Tl flux remaining, % of negative control (hits give low values), % at 10 µM. 2,300 tested, 41% active. AID 2032;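 active = Primary-screen hit whose thallium flux fell at least 3 control SD below untreated wells in both duplicates, with normal baseline fluorescence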;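 also: 0% = blank wells without stimulus and 100% = stimulated no-compound controls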
Target sequence (P35561 whole entry, looked up): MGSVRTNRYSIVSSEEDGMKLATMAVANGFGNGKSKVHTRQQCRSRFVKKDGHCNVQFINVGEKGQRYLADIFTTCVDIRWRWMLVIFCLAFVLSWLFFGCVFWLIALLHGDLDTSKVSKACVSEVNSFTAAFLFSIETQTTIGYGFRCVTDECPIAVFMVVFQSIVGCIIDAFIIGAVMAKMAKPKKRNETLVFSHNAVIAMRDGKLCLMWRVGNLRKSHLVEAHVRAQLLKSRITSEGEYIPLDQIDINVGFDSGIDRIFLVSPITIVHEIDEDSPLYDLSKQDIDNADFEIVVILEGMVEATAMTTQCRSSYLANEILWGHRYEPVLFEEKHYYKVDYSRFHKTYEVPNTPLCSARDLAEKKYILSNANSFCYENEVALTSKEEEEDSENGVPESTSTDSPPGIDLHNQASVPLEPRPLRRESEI
HEK293 Tl flux = counter-screen for Kir2.1 inhibitors: effect in parental HEK293 cells | 2,300 tested, 19% active | shares compounds with KCNQ2 enhance | AID 2105 | FluxOR signal as % of negative control (100 = no effect), % at 10 µM | FluxOR thallium flux fluorescence; 0% = unstimulated blank wells;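 active = dye signal at least 3 control SD above or below untreated wells in both duplicates, raw fluorescence within 3, either direction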;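 also: percent is based on the flux ratio of peak minus minimum fluorescence over baseline F0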
CHO-K1 Tl ctr = alters thallium flux in parental CHO-K1 cells, KCNQ2 counter-screen; shares compounds with KCNQ2 enhance; FluxOR thallium flux fluorescence; zero = vehicle mean+3SD, 100% = vehicle-minus-blank window; activity increase over 3SD of controls, % at 10 µM; 1,200 tested, 43% active;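 active = signal rise of at least 3 SD above the untreated control mean, in both duplicate wells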;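 also: counter screen of KCNQ2 potentiator hits so any rise reflects channel-independent effects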
KCNQ1 sel pot = selectivity of KCNQ2 potentiators: effect on human KCNQ1; shares compounds with KCNQ2 enhance; CHO KCNQ1 stable, FluxOR thallium flux fluorescence; beyond 3SD, as % of vehicle-control signal; activation over 3SD threshold, % at 10 µM; 1,200 tested, 28% active; AID 2283;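 active = fluorescence ratio rise of at least 3 SD of vehicle wells above their mean, in both replicate wells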;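 also: 0% = vehicle mean plus 3 SD and 100% = vehicle minus unstimulated blank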
KCNQ2 pot conf = rat KCNQ2 channel potentiator confirmation; shares compounds with KCNQ2 enhance; CHO-KCNQ2 cells, FluxOR thallium flux fluorescence; potentiation, less the hit threshold, % at 10 µM; 1,200 tested, 68% active; AID 2287;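 active = fluorescence ratio rising 3 SD or more over the vehicle control mean in both replicates, plus primary screen hit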;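 also: peak minus minimum thallium fluorescence divided by baseline after K/Tl stimulus; 0% = vehicle mean plus 3 SD and 100% = vehicle minus unstimulated blank difference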
Kir2-1 sel = mouse Kir2.1 off-target activity of KCNQ2 potentiators; activity over 3SD threshold, % at 10 µM; AID 2345; HEK293 Kir2.1, FluxOR thallium flux fluorescence; shares compounds with KCNQ2 enhance; 1,200 tested, 2% active;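 active = fluorescence ratio rise of at least 3 SD above the vehicle-control mean, seen in both replicates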;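 also: 0% = vehicle mean plus 3 SD and 100% = vehicle minus no-stimulus blank window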
KCNQ2 W236L MoA = rat KCNQ2 W236L mutant potentiation by KCNQ2 potentiators; shares compounds with KCNQ2 enhance; CHO KCNQ2-W236L, automated patch clamp current; current increase over 3SD of negative controls (%), hits give high values, % at 25 µM; 940 tested, 10% active;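 active = current increase at least 3 SD of the untreated controls above them in both duplicate recordings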
Active calls of the source: *; i = inactive; . = not tested or not shown. Compounds with a hit are over-represented: about 1.6% of the library has one in this group of screens.

SMILES	KCNQ2 inh	KCNQ2 enhance	Kir21 confirm	HEK293 Tl flux	others
CC1CC(C)CN(C(=O)CCNC(=O)Cn2ccc3ccccc3c2=O)C1 (centres undefined)	i	.	.	.
CCOCCCNC(=O)c1ccc(N2CC3CC(C2)c2cccc(=O)n2C3)c(NC(=O)Nc2cccc(OC)c2)c1 (centres undefined)	i	.	.	.
Cc1cc(Cl)ccc1OC(C)C(=O)NC(C)C1CCCO1 (centres undefined)	i	.	56%*	i
CCCCn1c(NC(=O)c2ccc(F)cc2)c(C#N)c2nc3ccccc3nc21	i	5.7*	i	66%*	CHO-K1 Tl ctr=103*;KCNQ1 sel pot=-8;KCNQ2 pot conf=-4;Kir2-1 sel=-38;KCNQ2 W236L MoA=i
O=C(C1=C[C@@H](c2ccc(Br)cc2)C[C@@H](OCCCCO)O1)N1CCN(Cc2ccccc2)CC1	i	.	.	.
CCOC(=O)C(NC(C)=O)C(=O)Nc1ccc(C(C)(C)C)cc1 (centres undefined)	i	.	.	.
COc1ccc(C)cc1NC(=O)C1CCCN(S(=O)(=O)c2ccc3c(c2)CCCN3C(C)=O)C1 (centres undefined)	i	.	.	.
O=C(CN1CCCC1)Nc1ccc(Br)cc1[N+](=O)[O-]	i	.	.	.
O=C(Cc1ccc(Cl)c(Cl)c1)NC1CCCCCC1	i	7.2*	i	i	CHO-K1 Tl ctr=-1;KCNQ1 sel pot=0.5*;KCNQ2 pot conf=0.8*;Kir2-1 sel=-33;KCNQ2 W236L MoA=i
COc1ccc(N/N=C(\C=N\O)C(=O)c2ccc(OC)cc2)cc1	i	.	.	.
CCC(C)c1ccccc1NC(=O)COC(=O)C1=COCCO1 (centres undefined)	i	1.5	.	.
CCN1CCN(CCNC(=O)c2ccc(/C=C3/Sc4ccccc4N(Cc4cccc(Cl)c4)C3=O)cc2)CC1	i	.	.	.
Cc1ccc(N/C=C/C(=O)C(C)(C)C)c(O)c1	i	8.3*	i	i	CHO-K1 Tl ctr=-1;KCNQ1 sel pot=2.9*;KCNQ2 pot conf=8.3*;Kir2-1 sel=-21;KCNQ2 W236L MoA=i
O=C(Nc1n[nH]c(=S)s1)c1ccc2ccccc2c1	i	6.5*	i	222%*	CHO-K1 Tl ctr=-5;KCNQ1 sel pot=16*;KCNQ2 pot conf=8.2*;Kir2-1 sel=-12;KCNQ2 W236L MoA=18%*
COc1ccc(C(O)(C2CCCCC2)C(CN2CCOCC2)c2ccccc2)cc1 (centres undefined)	i	.	.	.
O=C(COC(=O)c1ccc2ccccc2n1)c1ccc(F)cc1	i	0.91	.	.
CCn1cc(C(=O)NCCc2ccccc2)c(=O)c2cc(S(=O)(=O)N(C)C)ccc21	i	0.02	i	i
O=C(CCC(=O)N1CCN(c2ccccc2)CC1)Nc1nnc(C2CCCCC2)s1	i	.	.	.
Cc1cc(C)c2[nH]c(O)c(N=NC(=S)NCC3CCCO3)c2c1 (centres undefined)	i	1.2	.	.
CCC(=NCc1ccco1)c1c(C(F)(F)F)[nH]n(-c2nc3ccccc3s2)c1=O	i	7.8*	i	i	CHO-K1 Tl ctr=-7;KCNQ1 sel pot=-12;KCNQ2 pot conf=-19;Kir2-1 sel=-38
Nc1ccc2nc(-c3ccc(Cl)cc3)[nH]c2c1	i	0.01	.	.
Fc1ccccc1CNCCC(Cc1ccccc1)c1ccc2c(c1)OCO2 (centres undefined)	i	.	40%*	77%*
Cc1ccc(C)c(OC(=O)CN2C(=O)c3ccccc3C2=O)c1	i	1.5	.	.
COc1ccc(CCNCC(O)COc2cccc(Br)c2)cc1OC (centres undefined)	i	.	.	.
O=C(N/C(=C\c1ccco1)C(=O)N1CCOCC1)c1ccc([N+](=O)[O-])cc1	i	0.26	.	.
SMILES	KCNQ2 inh	KCNQ2 enhance	Kir21 confirm	HEK293 Tl flux	others
Cc1c(CCOC(=O)c2ccccc2)sc[n+]1Cc1ccccc1	i	.	.	.
CCC1(C)Cc2c(sc3nnn(CC(=O)Nc4ccccc4)c(=O)c23)CO1 (centres undefined)	i	19*	i	i	CHO-K1 Tl ctr=-22;KCNQ1 sel pot=27*;KCNQ2 pot conf=41*;Kir2-1 sel=-28;KCNQ2 W236L MoA=i
Cc1ccc(NC(=O)COC(=O)CCc2ccc(S(=O)(=O)N3CCOCC3)cc2)cc1F	i	0.05	.	.
CC(C)(C)NC(=O)C(=O)NN=C1CCCCCCCCCCC1	i	1	.	.
S=C(Nc1ccccc1)N1CCCCC1	i	6.9*	i	i	CHO-K1 Tl ctr=-14;KCNQ1 sel pot=6.3*;KCNQ2 pot conf=-14;Kir2-1 sel=-29
COc1cc(SC)ccc1C(=O)NCC1CCCCC1	i	.	.	.
CCc1cc(-c2n[nH]c(C)c2-c2nc(C)cs2)c(O)cc1OC	i	2.6	37%*	i

Source: PubChem
